Laboratory results published in the supplement of paper PMC11732987, “Enantioselective OTUD7B fragment discovery through chemoproteomics screening and high-throughput optimisation” (Communications Chemistry, 2025).

Tests used:
Test in all cases: log2 ratio of Biotin-Ahx-Ub-VS probe labelling (fragment/DMSO); higher = less target engagement (more negative = stronger competition), active = hit call of the paper (q ≤ 0.05, log2 ratio ≤ -1)
Settings in all cases: compound concentration: 200 uM; treatment time: 3 h
USP42 = target: T1, USP42 (UniProt Q9H9J4)
T1 sequence (whole entry): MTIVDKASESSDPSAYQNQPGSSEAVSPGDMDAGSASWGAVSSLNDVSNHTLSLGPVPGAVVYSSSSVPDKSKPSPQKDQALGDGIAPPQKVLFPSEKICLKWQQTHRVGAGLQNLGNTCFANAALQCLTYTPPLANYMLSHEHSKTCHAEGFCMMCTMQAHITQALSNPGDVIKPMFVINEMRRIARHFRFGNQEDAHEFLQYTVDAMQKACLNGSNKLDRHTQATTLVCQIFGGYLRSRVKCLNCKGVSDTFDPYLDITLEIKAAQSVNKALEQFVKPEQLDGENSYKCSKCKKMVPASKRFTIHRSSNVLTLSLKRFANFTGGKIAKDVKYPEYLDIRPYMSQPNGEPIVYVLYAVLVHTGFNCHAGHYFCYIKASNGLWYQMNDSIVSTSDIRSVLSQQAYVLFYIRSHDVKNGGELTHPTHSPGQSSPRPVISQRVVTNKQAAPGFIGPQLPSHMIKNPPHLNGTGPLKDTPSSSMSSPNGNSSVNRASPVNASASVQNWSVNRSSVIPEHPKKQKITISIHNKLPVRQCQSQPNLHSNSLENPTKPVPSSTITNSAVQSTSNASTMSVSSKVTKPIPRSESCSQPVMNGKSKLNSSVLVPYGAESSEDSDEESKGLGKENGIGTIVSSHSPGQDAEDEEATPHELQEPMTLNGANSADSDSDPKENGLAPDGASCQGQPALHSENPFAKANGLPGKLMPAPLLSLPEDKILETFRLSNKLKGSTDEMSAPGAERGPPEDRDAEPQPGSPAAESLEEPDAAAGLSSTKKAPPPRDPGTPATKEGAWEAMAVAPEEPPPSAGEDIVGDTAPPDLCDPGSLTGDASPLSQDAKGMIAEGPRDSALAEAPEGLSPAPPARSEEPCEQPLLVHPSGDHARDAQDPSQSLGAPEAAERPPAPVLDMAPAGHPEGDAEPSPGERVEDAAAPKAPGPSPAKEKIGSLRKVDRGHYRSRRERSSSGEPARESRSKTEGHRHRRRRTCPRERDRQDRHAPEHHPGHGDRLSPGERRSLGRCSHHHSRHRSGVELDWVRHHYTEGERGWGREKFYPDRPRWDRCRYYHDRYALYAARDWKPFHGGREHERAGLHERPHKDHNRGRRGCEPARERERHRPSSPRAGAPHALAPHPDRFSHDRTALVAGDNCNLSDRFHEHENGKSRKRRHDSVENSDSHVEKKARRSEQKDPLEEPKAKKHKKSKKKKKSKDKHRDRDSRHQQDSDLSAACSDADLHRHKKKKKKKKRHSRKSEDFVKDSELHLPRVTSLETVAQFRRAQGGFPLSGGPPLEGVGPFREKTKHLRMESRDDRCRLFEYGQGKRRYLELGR
Outline: (§1)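 Labelling with Biotin-Ahx-Ub-VS (0.5 µM final, 1 h) followed a 3 h triplicate treatment of HEK293T lysate (495 µg per sample, Tris/CHAPS/IGEPAL buffer with protease inhibitors) with fragment at 200 µM or vehicle. Labelled DUBs were NeutrAvidin-enriched, digested with LysC and trypsin, and run by diaPASEF LC-MS/MS. The values, average log2 fragment/vehicle ratios by unpaired t-test, come from global-median-normalised Spectronaut label-free quantities. Proteins with ≥2 unique peptides were used.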

USP46 = USP46 (UniProt P62068)
Outline: as §1

USP47 = target: T2, USP47 (UniProt Q96K76)
T2 sequence (whole entry): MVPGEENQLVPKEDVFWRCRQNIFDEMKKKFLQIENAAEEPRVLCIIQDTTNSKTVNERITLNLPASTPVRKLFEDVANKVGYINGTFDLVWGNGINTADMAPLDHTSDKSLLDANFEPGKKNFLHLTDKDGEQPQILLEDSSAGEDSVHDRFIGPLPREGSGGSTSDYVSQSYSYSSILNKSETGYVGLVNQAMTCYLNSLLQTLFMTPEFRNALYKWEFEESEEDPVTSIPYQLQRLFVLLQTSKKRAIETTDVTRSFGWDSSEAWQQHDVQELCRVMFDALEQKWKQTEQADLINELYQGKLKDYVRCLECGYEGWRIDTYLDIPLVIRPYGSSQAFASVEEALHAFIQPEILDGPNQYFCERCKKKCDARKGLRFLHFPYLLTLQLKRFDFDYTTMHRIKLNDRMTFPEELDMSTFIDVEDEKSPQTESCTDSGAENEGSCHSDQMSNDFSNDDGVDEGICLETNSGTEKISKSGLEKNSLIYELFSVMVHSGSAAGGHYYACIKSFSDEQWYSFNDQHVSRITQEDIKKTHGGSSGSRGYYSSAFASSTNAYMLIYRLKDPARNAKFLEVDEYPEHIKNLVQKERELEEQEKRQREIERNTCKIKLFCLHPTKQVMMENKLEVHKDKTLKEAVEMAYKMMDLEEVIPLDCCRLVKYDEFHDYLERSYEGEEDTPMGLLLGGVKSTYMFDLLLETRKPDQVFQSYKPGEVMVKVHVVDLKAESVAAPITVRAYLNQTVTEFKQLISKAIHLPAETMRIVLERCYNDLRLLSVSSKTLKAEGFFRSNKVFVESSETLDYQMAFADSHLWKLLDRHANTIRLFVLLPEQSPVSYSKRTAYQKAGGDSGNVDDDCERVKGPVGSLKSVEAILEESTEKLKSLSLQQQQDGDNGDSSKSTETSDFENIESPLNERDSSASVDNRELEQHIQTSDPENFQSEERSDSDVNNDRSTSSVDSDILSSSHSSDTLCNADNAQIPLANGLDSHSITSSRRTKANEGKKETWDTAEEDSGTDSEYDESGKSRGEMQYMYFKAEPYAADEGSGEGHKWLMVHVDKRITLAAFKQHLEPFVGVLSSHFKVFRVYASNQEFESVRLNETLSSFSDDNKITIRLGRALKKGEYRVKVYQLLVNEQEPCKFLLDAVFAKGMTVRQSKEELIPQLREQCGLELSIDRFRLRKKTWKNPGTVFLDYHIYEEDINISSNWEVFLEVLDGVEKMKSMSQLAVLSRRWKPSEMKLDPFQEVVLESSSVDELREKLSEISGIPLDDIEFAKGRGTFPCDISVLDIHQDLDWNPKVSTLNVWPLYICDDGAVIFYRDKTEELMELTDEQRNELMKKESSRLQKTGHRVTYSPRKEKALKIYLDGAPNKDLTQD
Outline: as §1

USP48 = target: T3, USP48 (UniProt Q86UV5)
T3 sequence (whole entry): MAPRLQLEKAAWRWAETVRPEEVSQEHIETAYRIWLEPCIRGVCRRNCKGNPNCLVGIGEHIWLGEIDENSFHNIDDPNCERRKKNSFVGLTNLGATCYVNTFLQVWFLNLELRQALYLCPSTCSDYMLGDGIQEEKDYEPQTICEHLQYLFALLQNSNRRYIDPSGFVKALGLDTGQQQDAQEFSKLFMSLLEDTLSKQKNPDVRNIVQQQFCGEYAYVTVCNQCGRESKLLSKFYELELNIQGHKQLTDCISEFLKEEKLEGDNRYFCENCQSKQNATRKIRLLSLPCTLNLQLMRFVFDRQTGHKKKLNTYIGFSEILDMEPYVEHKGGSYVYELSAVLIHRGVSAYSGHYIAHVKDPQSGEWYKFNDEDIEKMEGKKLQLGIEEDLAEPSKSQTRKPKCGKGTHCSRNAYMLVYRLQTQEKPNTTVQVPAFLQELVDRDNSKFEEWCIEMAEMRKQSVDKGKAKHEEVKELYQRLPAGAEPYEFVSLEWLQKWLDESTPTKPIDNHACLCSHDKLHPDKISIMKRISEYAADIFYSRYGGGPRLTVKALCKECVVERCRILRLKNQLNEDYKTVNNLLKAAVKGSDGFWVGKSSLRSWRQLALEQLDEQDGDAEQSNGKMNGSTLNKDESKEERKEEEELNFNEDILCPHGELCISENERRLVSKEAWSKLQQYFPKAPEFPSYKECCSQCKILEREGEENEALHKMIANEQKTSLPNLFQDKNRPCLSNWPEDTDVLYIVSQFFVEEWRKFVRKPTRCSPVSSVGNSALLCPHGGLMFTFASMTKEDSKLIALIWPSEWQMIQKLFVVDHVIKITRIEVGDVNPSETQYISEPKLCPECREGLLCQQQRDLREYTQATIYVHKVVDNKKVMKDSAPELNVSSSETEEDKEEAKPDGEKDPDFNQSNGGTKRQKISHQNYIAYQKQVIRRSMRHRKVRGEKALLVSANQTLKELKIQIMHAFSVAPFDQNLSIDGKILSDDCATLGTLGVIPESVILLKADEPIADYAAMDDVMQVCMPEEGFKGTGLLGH
Outline: as §1

USP5 = target: T4, USP5 (UniProt P45974)
T4 sequence (whole entry): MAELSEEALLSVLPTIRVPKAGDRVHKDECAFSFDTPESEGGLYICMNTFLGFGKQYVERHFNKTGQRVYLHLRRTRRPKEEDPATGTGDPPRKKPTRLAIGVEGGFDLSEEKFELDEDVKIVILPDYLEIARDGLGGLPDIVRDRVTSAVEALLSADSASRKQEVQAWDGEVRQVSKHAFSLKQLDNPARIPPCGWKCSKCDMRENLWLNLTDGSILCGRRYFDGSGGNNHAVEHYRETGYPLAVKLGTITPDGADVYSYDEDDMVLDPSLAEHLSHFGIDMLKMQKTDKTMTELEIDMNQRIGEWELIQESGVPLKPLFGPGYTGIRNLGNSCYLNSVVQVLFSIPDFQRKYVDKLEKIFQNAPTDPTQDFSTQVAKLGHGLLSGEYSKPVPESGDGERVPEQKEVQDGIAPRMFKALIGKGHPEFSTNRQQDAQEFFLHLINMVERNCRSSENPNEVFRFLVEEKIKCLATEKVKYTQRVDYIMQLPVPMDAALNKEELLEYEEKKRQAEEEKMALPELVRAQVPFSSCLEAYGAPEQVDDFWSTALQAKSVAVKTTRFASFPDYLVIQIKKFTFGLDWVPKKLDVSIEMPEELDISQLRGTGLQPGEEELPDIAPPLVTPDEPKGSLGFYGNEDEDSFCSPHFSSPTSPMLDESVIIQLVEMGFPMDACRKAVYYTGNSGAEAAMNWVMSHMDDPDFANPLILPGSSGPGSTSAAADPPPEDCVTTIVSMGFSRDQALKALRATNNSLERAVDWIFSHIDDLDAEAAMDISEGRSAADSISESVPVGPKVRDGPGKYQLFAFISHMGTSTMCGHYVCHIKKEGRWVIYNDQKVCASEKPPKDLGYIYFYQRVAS
Outline: as §1

USP54 = USP54 (UniProt Q70EL1)
Outline: as §1

USP7 = USP7 (UniProt Q93009)
Outline: as §1

USP8 = target: T5, USP8 (UniProt P40818)
T5 sequence (whole entry): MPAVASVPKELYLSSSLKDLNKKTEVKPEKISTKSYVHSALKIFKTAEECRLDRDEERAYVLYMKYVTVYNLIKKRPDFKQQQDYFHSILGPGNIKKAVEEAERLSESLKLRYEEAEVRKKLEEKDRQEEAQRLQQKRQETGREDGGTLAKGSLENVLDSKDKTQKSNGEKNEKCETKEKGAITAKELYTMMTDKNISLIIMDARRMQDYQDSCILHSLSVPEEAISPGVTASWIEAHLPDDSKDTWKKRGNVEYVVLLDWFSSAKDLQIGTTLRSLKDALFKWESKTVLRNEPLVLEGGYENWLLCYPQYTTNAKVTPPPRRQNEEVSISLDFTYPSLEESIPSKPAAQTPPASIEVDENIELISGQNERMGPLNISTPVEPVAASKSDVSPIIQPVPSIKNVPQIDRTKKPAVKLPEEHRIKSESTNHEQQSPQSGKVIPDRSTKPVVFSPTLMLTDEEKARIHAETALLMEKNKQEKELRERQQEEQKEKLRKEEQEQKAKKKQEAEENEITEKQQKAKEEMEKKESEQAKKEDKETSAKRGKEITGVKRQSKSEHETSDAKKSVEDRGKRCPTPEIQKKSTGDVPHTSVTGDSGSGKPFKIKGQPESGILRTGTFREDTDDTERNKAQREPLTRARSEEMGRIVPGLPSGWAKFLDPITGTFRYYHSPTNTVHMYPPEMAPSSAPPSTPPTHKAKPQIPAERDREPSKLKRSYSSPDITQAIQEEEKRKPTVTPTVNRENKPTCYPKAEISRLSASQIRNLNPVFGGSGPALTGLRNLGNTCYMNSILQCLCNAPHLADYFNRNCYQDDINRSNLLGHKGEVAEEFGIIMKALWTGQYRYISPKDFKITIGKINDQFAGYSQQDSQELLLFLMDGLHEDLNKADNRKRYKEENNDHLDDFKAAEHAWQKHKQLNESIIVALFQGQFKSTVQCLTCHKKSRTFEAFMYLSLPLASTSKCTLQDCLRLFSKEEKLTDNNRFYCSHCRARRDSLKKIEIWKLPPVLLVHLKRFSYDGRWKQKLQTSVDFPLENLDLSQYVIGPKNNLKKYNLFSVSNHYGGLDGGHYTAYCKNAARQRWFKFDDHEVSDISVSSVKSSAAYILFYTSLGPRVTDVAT
Outline: as §1

USP9X = USP9X (UniProt Q93008)
Outline: as §1

UniProt O00487 = target: UniProt O00487
Outline: as §1

Measured: log2 ratio of Biotin-Ahx-Ub-VS probe labelling

USP54, sequence (Q70EL1 whole entry): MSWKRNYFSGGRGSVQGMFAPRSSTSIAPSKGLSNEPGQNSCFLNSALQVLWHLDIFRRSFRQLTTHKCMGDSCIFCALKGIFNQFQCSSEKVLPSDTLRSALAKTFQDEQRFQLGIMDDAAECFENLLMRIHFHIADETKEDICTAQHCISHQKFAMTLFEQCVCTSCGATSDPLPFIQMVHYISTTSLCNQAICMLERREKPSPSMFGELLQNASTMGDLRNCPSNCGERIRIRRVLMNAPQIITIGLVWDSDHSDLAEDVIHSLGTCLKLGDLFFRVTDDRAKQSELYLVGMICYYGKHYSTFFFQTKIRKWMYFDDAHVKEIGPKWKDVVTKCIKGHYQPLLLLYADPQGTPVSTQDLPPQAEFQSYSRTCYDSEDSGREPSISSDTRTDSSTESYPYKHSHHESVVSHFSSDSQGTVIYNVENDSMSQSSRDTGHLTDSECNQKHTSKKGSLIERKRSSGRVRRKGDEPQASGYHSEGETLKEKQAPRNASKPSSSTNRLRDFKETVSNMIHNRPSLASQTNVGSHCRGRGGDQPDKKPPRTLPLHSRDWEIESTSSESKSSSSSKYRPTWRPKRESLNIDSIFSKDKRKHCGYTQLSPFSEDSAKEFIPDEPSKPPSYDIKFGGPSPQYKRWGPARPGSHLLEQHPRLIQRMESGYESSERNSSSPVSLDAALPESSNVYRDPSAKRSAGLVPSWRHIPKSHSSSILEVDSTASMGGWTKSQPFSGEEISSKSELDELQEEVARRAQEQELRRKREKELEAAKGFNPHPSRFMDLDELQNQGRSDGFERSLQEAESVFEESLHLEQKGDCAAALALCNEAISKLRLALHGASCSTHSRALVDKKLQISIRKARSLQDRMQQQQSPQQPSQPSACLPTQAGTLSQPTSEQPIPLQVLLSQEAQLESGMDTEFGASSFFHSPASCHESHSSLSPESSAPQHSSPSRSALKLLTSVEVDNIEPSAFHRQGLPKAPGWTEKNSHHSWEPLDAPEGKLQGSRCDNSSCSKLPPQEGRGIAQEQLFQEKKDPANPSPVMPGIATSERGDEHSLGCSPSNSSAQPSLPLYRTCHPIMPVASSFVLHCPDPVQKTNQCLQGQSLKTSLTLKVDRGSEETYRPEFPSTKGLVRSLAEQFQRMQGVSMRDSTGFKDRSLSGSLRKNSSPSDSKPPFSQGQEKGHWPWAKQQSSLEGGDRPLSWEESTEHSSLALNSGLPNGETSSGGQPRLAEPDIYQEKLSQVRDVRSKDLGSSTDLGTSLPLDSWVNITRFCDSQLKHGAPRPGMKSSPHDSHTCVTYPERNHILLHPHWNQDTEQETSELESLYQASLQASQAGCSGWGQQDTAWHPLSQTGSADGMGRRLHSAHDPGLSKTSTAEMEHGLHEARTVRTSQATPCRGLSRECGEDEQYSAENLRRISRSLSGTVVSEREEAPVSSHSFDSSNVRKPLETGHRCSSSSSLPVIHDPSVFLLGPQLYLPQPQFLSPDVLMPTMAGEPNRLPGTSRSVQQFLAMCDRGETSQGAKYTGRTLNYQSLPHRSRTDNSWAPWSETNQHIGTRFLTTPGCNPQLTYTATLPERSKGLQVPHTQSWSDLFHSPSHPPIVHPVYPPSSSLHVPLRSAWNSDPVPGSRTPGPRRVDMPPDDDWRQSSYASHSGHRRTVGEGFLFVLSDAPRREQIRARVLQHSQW
USP9X, sequence (Q93008 whole entry): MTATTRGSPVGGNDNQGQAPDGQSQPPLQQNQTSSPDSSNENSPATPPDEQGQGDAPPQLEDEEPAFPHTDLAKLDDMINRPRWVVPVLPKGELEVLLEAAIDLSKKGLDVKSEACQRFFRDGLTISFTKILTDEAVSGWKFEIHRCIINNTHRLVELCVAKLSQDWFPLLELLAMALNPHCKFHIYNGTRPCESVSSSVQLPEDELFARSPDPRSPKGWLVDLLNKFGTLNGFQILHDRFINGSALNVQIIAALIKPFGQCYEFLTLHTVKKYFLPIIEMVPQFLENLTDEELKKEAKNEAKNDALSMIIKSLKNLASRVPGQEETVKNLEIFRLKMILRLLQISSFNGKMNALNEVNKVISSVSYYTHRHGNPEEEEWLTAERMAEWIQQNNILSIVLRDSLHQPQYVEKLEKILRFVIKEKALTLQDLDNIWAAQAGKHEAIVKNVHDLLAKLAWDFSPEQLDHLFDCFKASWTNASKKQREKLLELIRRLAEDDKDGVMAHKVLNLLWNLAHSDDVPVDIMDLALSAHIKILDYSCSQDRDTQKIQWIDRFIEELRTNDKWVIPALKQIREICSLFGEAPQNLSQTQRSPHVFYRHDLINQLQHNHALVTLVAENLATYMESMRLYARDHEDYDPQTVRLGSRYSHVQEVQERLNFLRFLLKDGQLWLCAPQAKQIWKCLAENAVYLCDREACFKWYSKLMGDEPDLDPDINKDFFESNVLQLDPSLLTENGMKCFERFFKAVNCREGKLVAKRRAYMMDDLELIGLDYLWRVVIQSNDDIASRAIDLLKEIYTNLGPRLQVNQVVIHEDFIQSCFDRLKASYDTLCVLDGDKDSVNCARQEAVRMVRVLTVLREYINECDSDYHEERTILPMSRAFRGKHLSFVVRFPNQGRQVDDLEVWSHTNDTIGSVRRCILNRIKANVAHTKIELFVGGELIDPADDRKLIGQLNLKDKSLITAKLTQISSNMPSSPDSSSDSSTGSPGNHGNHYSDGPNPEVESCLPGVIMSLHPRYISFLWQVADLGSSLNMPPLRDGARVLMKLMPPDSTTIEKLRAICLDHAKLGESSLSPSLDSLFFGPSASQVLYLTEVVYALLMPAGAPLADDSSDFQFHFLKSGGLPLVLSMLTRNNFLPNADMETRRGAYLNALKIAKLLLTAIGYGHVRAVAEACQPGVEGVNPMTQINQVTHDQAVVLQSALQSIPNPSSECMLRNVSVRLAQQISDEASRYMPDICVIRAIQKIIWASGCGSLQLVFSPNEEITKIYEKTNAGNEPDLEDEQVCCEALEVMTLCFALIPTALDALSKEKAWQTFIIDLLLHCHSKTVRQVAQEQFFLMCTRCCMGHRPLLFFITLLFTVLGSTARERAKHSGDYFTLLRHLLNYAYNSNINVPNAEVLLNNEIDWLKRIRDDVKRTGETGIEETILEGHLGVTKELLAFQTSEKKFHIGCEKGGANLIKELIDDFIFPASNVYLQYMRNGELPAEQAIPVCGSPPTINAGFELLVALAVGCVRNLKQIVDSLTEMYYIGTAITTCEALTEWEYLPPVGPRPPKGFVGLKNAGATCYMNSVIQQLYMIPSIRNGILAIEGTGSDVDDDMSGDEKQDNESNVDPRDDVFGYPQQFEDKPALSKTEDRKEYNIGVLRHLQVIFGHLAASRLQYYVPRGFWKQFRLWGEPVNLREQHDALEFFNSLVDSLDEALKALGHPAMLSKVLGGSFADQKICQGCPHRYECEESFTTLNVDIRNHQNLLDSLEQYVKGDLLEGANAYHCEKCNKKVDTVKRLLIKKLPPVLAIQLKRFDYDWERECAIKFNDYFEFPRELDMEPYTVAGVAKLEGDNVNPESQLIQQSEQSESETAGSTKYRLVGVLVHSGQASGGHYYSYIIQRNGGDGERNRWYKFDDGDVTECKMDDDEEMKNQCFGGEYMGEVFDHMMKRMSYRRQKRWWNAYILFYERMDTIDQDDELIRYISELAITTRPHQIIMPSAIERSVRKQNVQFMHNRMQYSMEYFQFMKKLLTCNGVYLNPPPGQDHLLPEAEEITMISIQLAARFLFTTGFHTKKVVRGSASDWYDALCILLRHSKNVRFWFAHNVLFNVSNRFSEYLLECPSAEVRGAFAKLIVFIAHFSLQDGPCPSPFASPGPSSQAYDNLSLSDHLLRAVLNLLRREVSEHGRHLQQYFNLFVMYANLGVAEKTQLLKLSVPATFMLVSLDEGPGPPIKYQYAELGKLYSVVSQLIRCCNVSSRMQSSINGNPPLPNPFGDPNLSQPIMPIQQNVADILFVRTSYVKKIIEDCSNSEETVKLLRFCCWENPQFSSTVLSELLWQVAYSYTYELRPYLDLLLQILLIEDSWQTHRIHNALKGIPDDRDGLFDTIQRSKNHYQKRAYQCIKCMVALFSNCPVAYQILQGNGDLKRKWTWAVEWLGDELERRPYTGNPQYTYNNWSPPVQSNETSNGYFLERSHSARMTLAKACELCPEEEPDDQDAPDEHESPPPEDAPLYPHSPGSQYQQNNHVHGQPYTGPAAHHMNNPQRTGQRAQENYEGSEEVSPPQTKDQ
USP46, sequence (P62068 whole entry): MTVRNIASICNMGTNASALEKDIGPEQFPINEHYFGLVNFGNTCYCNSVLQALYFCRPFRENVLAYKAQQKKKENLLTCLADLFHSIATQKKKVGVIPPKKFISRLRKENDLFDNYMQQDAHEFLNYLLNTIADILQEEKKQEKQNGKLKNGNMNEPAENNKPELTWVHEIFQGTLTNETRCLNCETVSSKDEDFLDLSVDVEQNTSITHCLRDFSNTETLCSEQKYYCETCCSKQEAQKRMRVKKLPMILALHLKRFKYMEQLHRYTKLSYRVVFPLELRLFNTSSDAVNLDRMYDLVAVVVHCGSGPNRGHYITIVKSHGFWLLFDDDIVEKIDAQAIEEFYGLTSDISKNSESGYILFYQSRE
UniProt O00487, sequence (O00487 whole entry): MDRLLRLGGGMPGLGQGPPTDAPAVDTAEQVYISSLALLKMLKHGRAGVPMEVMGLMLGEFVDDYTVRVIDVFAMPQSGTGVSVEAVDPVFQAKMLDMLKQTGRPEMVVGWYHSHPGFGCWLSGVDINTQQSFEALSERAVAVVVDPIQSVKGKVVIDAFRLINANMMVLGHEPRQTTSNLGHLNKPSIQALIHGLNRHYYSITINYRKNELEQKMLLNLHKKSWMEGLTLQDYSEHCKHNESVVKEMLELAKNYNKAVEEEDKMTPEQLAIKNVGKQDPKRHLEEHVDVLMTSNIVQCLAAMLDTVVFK

C#Cc1cccc(NC(=O)CCl)c1
inactive: USP42 0.466 | USP46 -0.0515 | USP47 -0.468 | USP48 -0.362 | USP5 -0.268 | USP54 -0.249 | USP7 -0.56 | USP8 -0.179 | USP9X -0.146 | UniProt O00487 -0.148
